Data as given in PMC7826789 (International Journal of Molecular Sciences, 2021).

What was measured:
Conditions in all cases: Compound Concentration (nM):1000
MYLK4 = test system: MYLK4
MYLK = test system: MYLK
MYO3A = test system: MYO3A
MYO3B = test system: MYO3B
NDR1 = test system: T1, NDR1
T1 construct: gene STK38

NDR2 = test system: T2, NDR2
T2 construct: gene STK38L

NEK10 = test system: NEK10
NEK11 = test system: NEK11
NEK1 = test system: NEK1
NEK2 = test system: NEK2
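Also: KINOMEscan scanMAX binding as percent activity remaining versus control; lower means stronger binding.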

Row | Structure (SMILES) | Percent Control (MYLK4) | Percent Control (MYLK) | Percent Control (MYO3A) | Percent Control (MYO3B) | Percent Control (NDR1) | Percent Control (NDR2) | Percent Control (NEK10) | Percent Control (NEK11) | Percent Control (NEK1) | Percent Control (NEK2)
1 | COc1cc(N2CCN(C(C)C)CC2)ccc1Nc1nc(Nc2ccc(F)cc2C(=O)NC[C@@H](O)CO)c2cc[nH]c2n1 [GSK1392956A] | 82% | 0.3% | 88% | 100% | 99% | 91% | 34% | 100% | 82% | 99%
2 | COc1cc(/C=N/Nc2ncnc3[nH]ncc23)ccc1O [GW578748X] | 38% | 68% | 100% | 100% | 73% | 100% | 100% | 28% | 70% | 100%
3 | CC1=C(C(=O)Nc2ccc3[nH]ncc3c2)C(c2ccc3ccccc3c2)CC(=O)N1 (stereo not shown) [GSK270822A] | 78% | 93% | 90% | 100% | 28% | 61% | 65% | 81% | 87% | 85%
4 | Cl.O=C(Nc1ccc(Oc2ccc3[nH]c(NC(=O)c4ccccc4)nc3c2)cc1)Nc1cc(C(F)(F)F)ccc1F [GW709042A] | 100% | 99% | 100% | 100% | 100% | 100% | 100% | 100% | 89% | 100%
5 | Cl.O=C(O[C@H]1CN[C@H](C#Cc2cc3ncnc(Nc4ccc5c(cnn5Cc5ccccc5)c4)c3s2)C1)N1CCOCC1 [GSK200398A] | 91% | 100% | 100% | 100% | 100% | 100% | 96% | 100% | 68% | 72%
6 | NS(=O)(=O)c1ccc(N/N=C2\C(=O)Nc3ccc(C(=O)NCc4ccncc4)cc32)cc1 [GW300657X] | 83% | 45% | 68% | 100% | 76% | 82% | 48% | 40% | 80% | 79%
7 | COc1ccccc1-c1cc(/C=C2\C(=O)Nc3ncc(Br)cc32)cc(Br)c1O [GW442130X] | 100% | 100% | 75% | 100% | 97% | 74% | 100% | 100% | 95% | 100%
8 | CC(C)COC(=O)c1ccc2c(c1)/C(=C/Nc1ccc(S(N)(=O)=O)cc1)C(=O)N2 [GW416981X] | 100% | 100% | 100% | 100% | 66% | 100% | 100% | 100% | 94% | 100%
9 | C/C(Nc1ccc(S(N)(=O)=O)cc1)=C1/C(=O)Nc2ccccc21 [GW335962X] | 100% | 70% | 66% | 100% | 65% | 87% | 100% | 100% | 75% | 100%
10 | COc1cc2ncnc(Nc3ccc4c(cnn4Cc4ccccc4)c3)c2cc1OC.Cl [GW282449A] | 100% | 100% | 100% | 100% | 100% | 100% | 100% | 100% | 95% | 100%
11 | Nc1ncnc2occ(-c3ccc(NC(=O)Nc4cc(C(F)(F)F)ccc4F)cc3)c12 [GW770249X] | 100% | 100% | 9.7% | 15% | 94% | 100% | 100% | 100% | 89% | 77%
12 | CC1=C(C(=O)Nc2ccc3[nH]ncc3c2)C(c2ccc(Cl)c(Cl)c2)CC(=O)N1 (stereo not shown) [GSK299115A] | 91% | 100% | 88% | 90% | 21% | 67% | 72% | 86% | 84% | 97%
13 | COc1ccc(COc2ccc(Cc3cnc(N)nc3N)cc2OC)cc1 [GW632580X] | 100% | 100% | 92% | 100% | 93% | 86% | 95% | 100% | 100% | 84%
14 | Cl.O=C(Nc1ccc(Oc2ccc3[nH]c(NC(=O)c4ccco4)nc3c2)cc1)Nc1cc(C(F)(F)F)ccc1F [GW683134A] | 100% | 100% | 100% | 100% | 100% | 76% | 100% | 100% | 80% | 100%
15 | CCn1c(-c2nonc2N)nc2c(C#CC(C)(C)O)nc(OCCNC)cc21.Cl [GSK949675] | 100% | 88% | 100% | 98% | 87% | 81% | 100% | 100% | 100% | 100%
16 | COC(=O)Nc1nc2ccc(Oc3ccc(NC(=O)Nc4cc(C(F)(F)F)ccc4F)cc3)cc2s1.Cl [GW693917A] | 93% | 100% | 93% | 100% | 86% | 94% | 90% | 100% | 94% | 82%
17 | O=C1Nc2ccc(C(=O)c3ccco3)cc2C1=Cc1cc(Cl)c(O)c(Cl)c1 [GW406108X] | 69% | 51% | 34% | 100% | 95% | 88% | 3.3% | 100% | 78% | 83%
18 | CCc1ccc(Oc2nccc(-c3c(-c4ccc(F)cc4)ncn3C3CCNCC3)n2)cc1 [SB-242719] | 98% | 100% | 87% | 100% | 92% | 96% | 99% | 100% | 100% | 96%
19 | COc1ccc2cc(-c3c(-c4ccncc4)nc(-c4ccc(S(C)(=O)=O)cc4C)n3C)ccc2c1 [SB-633825] | 93% | 82% | 53% | 18% | 77% | 63% | 69% | 90% | 100% | 93%
20 | COc1cc(C=NNc2ncnc3c2cnn3-c2ccccc2)ccc1O [GW513184X] | 100% | 100% | 100% | 95% | 100% | 100% | 100% | 100% | 100% | 100%

Row | Structure (SMILES) | Percent Control (MYLK4) | Percent Control (MYLK) | Percent Control (MYO3A) | Percent Control (MYO3B) | Percent Control (NDR1) | Percent Control (NDR2) | Percent Control (NEK10) | Percent Control (NEK11) | Percent Control (NEK1) | Percent Control (NEK2)
21 | CCS(=O)(=O)c1ccc(OC)c(Nc2ncc(-c3cccc(OC)c3)o2)c1 [GW580509X] | 100% | 94% | 97% | 100% | 100% | 100% | 100% | 100% | 98% | 100%
22 | NS(=O)(=O)c1ccc(N/N=C2\C(=O)Nc3ccc(C(=O)NCCc4c[nH]cn4)cc32)cc1 [GW300660X] | 87% | 79% | 100% | 100% | 77% | 100% | 100% | 100% | 100% | 100%
23 | NS(=O)(=O)c1ccc(Nc2ncc(-c3ccccc3)o2)cc1 [GW572399X] | 81% | 100% | 100% | 100% | 83% | 100% | 100% | 100% | 84% | 100%
24 | Cl.O=S1CCN(Cc2ccc(-c3ccc4ncnc(Nc5ccc(OCc6ccccc6)c(F)c5)c4c3)o2)CC1 [GW576924A] | 100% | 100% | 100% | 100% | 99% | 100% | 100% | 100% | 93% | 100%
25 | CN(C)c1cc2c(Nc3ccc4c(cnn4Cc4ccccc4)c3)ncnc2cn1 [GW282974X] | 86% | 100% | 92% | 99% | 100% | 84% | 89% | 100% | 79% | 66%
26 | CN(C)CCNC(=O)Nc1ccc(N(C)c2ccnc(Nc3ccc(CS(C)(=O)=O)cc3)n2)cc1.Cl [GW830900A] | 100% | 100% | 99% | 92% | 86% | 100% | 87% | 100% | 92% | 90%
27 | COc1ccc2[nH]c3c4[nH]c5ccc(OC)cc5c4c4c(c3c2c1)C(=O)NC4=O [GW296115X] | 49% | 6.9% | 81% | 100% | 57% | 72% | 93% | 100% | 100% | 78%
28 | O=C(Nc1n[nH]c2nc(-c3ccc(O)cc3)c(Br)cc12)C1CC1 [SB-725317] | 100% | 56% | 48% | 100% | 100% | 100% | 100% | 100% | 99% | 100%
29 | NS(=O)(=O)c1ccc(N/N=C2\C(=O)Nc3ccc(Cl)cc32)cc1 [GW280670X] | 100% | 80% | 100% | 100% | 91% | 100% | 100% | 100% | 100% | 100%
30 | Cc1cc(O)cc(C)c1/C=C/c1cncc(C(N)=O)c1 [GW435821X] | 100% | 97% | 100% | 100% | 99% | 100% | 100% | 100% | 100% | 100%
31 | Cl.c1ccc(Cc2nc3ccc(Nc4ncnc5ccccc45)cc3[nH]2)cc1 [GR269666A] | 100% | 100% | 100% | 100% | 100% | 100% | 100% | 100% | 99% | 100%
32 | COc1cc(C)c(N(C)C(=O)CN(C)C)cc1Nc1nc(Nc2cccc(F)c2C(N)=O)c2cc[nH]c2n1 [GSK2219385] | 100% | 10% | 96% | 100% | 100% | 85% | 52% | 100% | 100% | 72%
33 | COc1ccc2c(-c3ccnc(Nc4cccc(OC(F)(F)F)c4)n3)cnn2n1 [GW810372X] | 60% | 100% | 100% | 100% | 100% | 96% | 100% | 100% | 85% | 100%
34 | COc1cc2ncn(-c3cc(O[C@H](C)c4ccccc4Cl)c(C(N)=O)s3)c2cc1OC [GSK237701A] | 45% | 94% | 100% | 100% | 84% | 100% | 95% | 78% | 51% | 3.7%
35 | COc1cccc(-n2ncc3c(N/N=C/c4ccncc4)ncnc32)c1 [GW784752X] | 100% | 89% | 100% | 100% | 96% | 100% | 84% | 100% | 84% | 100%
36 | C[C@@H](Oc1cc(-n2cnc3ccc(OC4CCN(C)CC4)cc32)sc1C(N)=O)c1ccccc1Cl [GSK579289A] | 62% | 81% | 74% | 87% | 98% | 88% | 92% | 100% | 60% | 9.5%
37 | CN1CCN(C(=O)c2ccc(NC(=O)Nc3ccc(N(C)c4ccnc(Nc5ccc(CS(C)(=O)=O)cc5)n4)cc3)cc2)CC1.Cl [GW830263A] | 98% | 100% | 7% | 23% | 54% | 100% | 94% | 100% | 63% | 89%
38 | COc1cccc(-c2c[nH]c3c(N/N=C/c4ccncc4)ncnc23)c1 [GW814408X] | 100% | 100% | 100% | 100% | 93% | 98% | 92% | 100% | 95% | 100%
39 | CCS(=O)(=O)c1ccc(OC)c(Nc2ncc(-c3cccc(F)c3)o2)c1 [GW621970X] | 100% | 100% | 100% | 100% | 100% | 100% | 100% | 93% | 84% | 100%
40 | NS(=O)(=O)c1ccc(N/N=C2\C(=O)Nc3ccc(-c4cnco4)cc32)cc1 [GW276655] | 49% | 50% | 77% | 100% | 67% | 68% | 89% | 93% | 71% | 100%
